This note sets out measurements from PubChem BioAssay AID602179 (National Center for Advancing Translational Sciences (NCATS), 2012).

Molecules are shown by their SMILES. Among all 390,000 compounds or so, about 360 (0.092%) were called active. The list comes from a sample in which actives are over-represented; it also holds similar structures and randomly drawn compounds. A number with no mark means an inactive call. The call rests on the fitted dose curve; in most records, active means well fitted inhibition curve with a large enough effect; inconclusive means small, poorly fitted or top-dose-only effect; inactive means no such curve, though single readings can be large or run the other way.
Potency means the concentration at half of the fitted maximal effect.

Sequence of Isocitrate dehydrogenase [NADP] cytoplasmic (Homo sapiens) (O75874 whole entry R132H, stated change not applied, canonical isoform): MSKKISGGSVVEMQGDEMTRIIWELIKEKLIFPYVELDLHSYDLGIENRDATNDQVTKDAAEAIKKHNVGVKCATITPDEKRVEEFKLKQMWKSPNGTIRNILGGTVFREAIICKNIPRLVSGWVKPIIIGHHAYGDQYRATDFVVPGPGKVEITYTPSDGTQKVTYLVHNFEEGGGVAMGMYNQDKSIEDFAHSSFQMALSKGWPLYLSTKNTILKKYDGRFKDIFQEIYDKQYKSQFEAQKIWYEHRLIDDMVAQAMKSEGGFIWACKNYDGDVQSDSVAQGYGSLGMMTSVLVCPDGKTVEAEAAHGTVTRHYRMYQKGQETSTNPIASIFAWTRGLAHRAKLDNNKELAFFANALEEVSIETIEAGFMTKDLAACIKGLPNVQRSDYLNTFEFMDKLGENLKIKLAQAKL

In the assay the target is Isocitrate dehydrogenase [NADP] cytoplasmic (Homo sapiens) (UniProt O75874). Briefly: qHTS for Inhibitors of mutant isocitrate dehydrogenase 1 (IDH1): qHTS. Further: nearly all actives have a fitted effect of over 65% in size. The note with it: IDH1-R132H enzyme, NADPH consumption, diaphorase/resazurin fluorescence; series mostly up to 76.6 µM; activity change, negative = inhibition: at the top concentration. An excerpt:
Unbiased genomic sequencing for 22 glioma genomes found recurrent mutation of isocitrate dehydrogenase 1 (IDH1) on chromosome 2q33-a gene encoding the cytosolic isoform of IIDH1associated with the tricarboxylic acid cycle (TCA) that catalyzes the oxidative decarboxylation of isocitrate, yielding alpha-ketoglutarate and CO2 via NADP+ to NADPH conversion. Subsequent studies confirmed the recurrent IDH mutations in up to 70% of secondary gliomas and in 10% of AML cases. […] This in effect defines IDH1 as an oncogene, and provides an extraordinary opportunity to discover chemical probes against mutant IDH1 that may translate into much needed new therapies for glioma and AML patients. […] NIH Chemical Genomics Center [NCGC] NIH Molecular Libraries Probe Centers Network [MLPCN] MLPCN Grant: DA032129 Assay Submitter (PI): Lenny Dang, Agios Pharmaceuticals
IDH1-R132H (0.5 ug/mL) was dispensed into black, solid-bottom 1536-well plates at 3 uL/well in 20 mM Tris-HCl (pH 7.5), 150 mM NaCl, 10 mM MgCl2, 4 mM beta-ME, and 0.05% protease-free BSA. Then, 23 nL of compounds or DMSO were delivered to each well using a pin tool. A pre-read was run on the Viewlux to identify fluorescent compounds (540 nm excitation filter, 598 nm emission filter, bodipy mirror and 2 second exposure). After 30 minutes of incubation with compound, 3 uL of substrate mix were dispensed (0.016 mM NADPH, 2 mM alpha-KG, 20 mM Tris-HCl (pH 7.5), 150 mM NaCl, 10 mM MgCl2, and 0.05% protease-free BSA). Plates were spun for 1 min at 1000xg and incubated at room temperature for 80 min. Then 1.5 uL of each detection reagent component for the coupling system were added (0.12 mg/mL diaphorase and 0.072 mM resazurin, each in 20 mM Tris-HCl (pH 7.5), 150 mM NaCl, 10 mM MgCl2, and 0.05% protease-free BSA ) The protein, substrate and two detection components were maintained at 4 °C throughout the screen. Additionally, the substrate and resazurin reagents were protected from light. The plates were measured on an Envision plate reader for fluorescence signal using a 540 nm excitation filter and 590 nm emission filter with 10 flashes. 1x and 0x (no-enzyme) IDH1-R132H enzyme control were used to normalize %Activity of identified inhibitors; 0x enzyme values corresponded to 100% Activity (full inhibition), while 1x IDH1-R132H enzyme values were used to normalize 0%Activity (no inhibition). Concentration-response curves were fitted to the signals arising from the resulting fluorescence. The concentration-effect curves were then classified based on curve quality (r2), response magnitude and degree of measured activity, and compounds were subsequently categorized based on their curve class. […] Keywords: isocitrate dehydrogenase, IDH1, IDH1-R132H, MLSMR, MLPCN, NIH Roadmap, qHTS, NCGC
A general note: In qHTS, concentration-response curves come from the screen itself.
Take `COc1cccc(-n2ccn(CC(=O)NCc3ccc(C)cc3)c(=O)c2=O)c1`: the “activity change, negative = inhibition” value is -2.1%. Consider `O=C(c1ccccc1F)N1CCC(c2nc3c(nnn3Cc3cccc(F)c3)c(=O)[nH]2)CC1`, for which the “activity change, negative = inhibition” value was 7.98%. For the compound `COc1ccc(CNC(=O)CSc2nc3ccccc3nc2Cc2ccccc2)cc1`, the “activity change, negative = inhibition” value was 10.4%. As to `COc1ccc(CCNC(=O)c2ccc3c(c2)nc(C)n3-c2ccc(Br)cc2)cc1OC`, the “activity change, negative = inhibition” value is 6.54%. `CSc1ncc(C(=O)NCc2ccccc2Cl)c(C(F)(F)F)n1`: the “activity change, negative = inhibition” value is -6.99%.

Regarding `COc1cc(C(=O)N2CCN(c3ccc(Nc4ccc(C)cc4)nn3)CC2)cc(OC)c1OC`, the “activity change, negative = inhibition” value was 4.91%. Turning to `Cn1c(COc2ccc(Cl)cc2)nc2ccccc2c1=O`, the Potency was 52.1 µM (active).

As for `CCOc1ccc(-c2n[nH]c3c2C(c2ccccc2OC)N(c2ccc(Br)cc2)C3=O)cc1` (stereo not drawn), the “activity change, negative = inhibition” value is -10.1%. As for `COc1cc(OC)c(C2C=C(C(=O)O)Nc3ncnn32)cc1OC` (stereo not drawn), the “activity change, negative = inhibition” value was -1.93%. As to `COc1ccc(NC(=O)Cn2cc(C(=O)c3ccncc3)c(=O)c3cc(C)ccc32)cc1Cl`, the “activity change, negative = inhibition” value is -15.1%. For `CN(CC(=O)Nc1cccc(C(F)(F)F)c1)S(=O)(=O)c1cccs1`, the “activity change, negative = inhibition” value was 2.99%.

In the case of `Cc1cccc(OCCCC(=O)Nc2sc3c(c2C(N)=O)CCC(C)C3)c1` (stereo not drawn), the “activity change, negative = inhibition” value is 15.6%.

With `Cc1ccc2c(c1)N(C(=O)Nc1ccc(Br)cc1F)CCO2`, the “activity change, negative = inhibition” value is 26.6%. Consider `CN(C(=O)CSc1nc2ccccc2n1Cc1ccccc1C#N)c1ccccc1`, for which the “activity change, negative = inhibition” value was -6.83%. On to `Cc1ccc(-c2ccc(CCC(=O)O)n2-c2ccc(C(N)=O)cc2)cc1`, for which the “activity change, negative = inhibition” value was -7.5%. As to `COc1cc(OC)c(N(C)C(=O)c2cc3c(=O)oc4ccccc4c3s2)cc1Cl`, the “activity change, negative = inhibition” value was -4.35%. In the case of `COc1ccc(Cl)cc1NC(=O)CCn1c(=O)c2cccn2c2ccccc21`, the “activity change, negative = inhibition” value was 15.1%. Regarding `O=C(CCc1ccccc1)NCc1ccc2c(c1)CCN2C(=O)c1ccccc1`, the “activity change, negative = inhibition” value is -11.1%.

With `CCc1ccc(NC(=O)C2CCCN2S(=O)(=O)c2ccc3nc(-c4ccccc4)[nH]c3c2)cc1` (stereo not drawn), the “activity change, negative = inhibition” value is 12.1%. With `CCC(=O)Nc1cccc(C(=O)OCc2cc(=O)n3nc(CC)sc3n2)c1`, the “activity change, negative = inhibition” value was -9.41%.

In the case of `O=C(CN1c2ccccc2S(=O)(=O)c2ccccc21)Nc1cccc(C(F)(F)F)c1`, the “activity change, negative = inhibition” value was -11.9%. With `CCOC(=O)c1ccc(NC(=O)Cn2c(=O)cc(C)c3c(C)nn(-c4cccc(F)c4)c32)cc1`, the “activity change, negative = inhibition” value is 2.76%. As to `CCCCOc1ccc(Cn2c(=O)oc3ccc(C)cc32)cc1OC`, the “activity change, negative = inhibition” value was 0.174%. As to `COc1cc2nc(SCC(=O)Nc3ccccc3F)n3nc(-c4ccccc4)nc3c2cc1OC`, the “activity change, negative = inhibition” value was 0%. Regarding `O=C(NC1CC(=O)N(c2ccc(F)cc2)C1)C1CCCCC1` (stereo not drawn), the “activity change, negative = inhibition” value was 2.04%. For the compound `COc1cccc(CC(=O)OCC(=O)NCc2ccc3c(c2)OCO3)c1`, the “activity change, negative = inhibition” value is -1.17%. As for `O=C(CN1C(=O)COc2ccc(S(=O)(=O)N3CCCCCC3)cc21)N1CCN(c2cccc(C(F)(F)F)c2)CC1`, the “activity change, negative = inhibition” value is 0.874%.

In the case of `CCOC(=O)c1cccc(NC(=O)Cn2cnc3nc4c(cc3c2=O)CCCC4)c1`, the “activity change, negative = inhibition” value is -4.55%. Take `NC(=O)CSc1nc2c(oc3ccccc32)c(=O)n1Cc1ccccc1`: the “activity change, negative = inhibition” value is 14.4%. Consider `COc1ccc(-c2nc(CN3CCC(C(=O)NCCN(CC(C)C)CC(C)C)CC3)c(C)o2)cc1OC`, for which the “activity change, negative = inhibition” value is -5.21%. On the same count and under the same terms, in the case of `Cc1nc2ccn(Cc3cccs3)c(=O)c2cc1C(=O)NCc1ccc(Cl)cc1` it was -1.97%; in that of `Cc1c(NC(=O)Cc2ccccc2)cccc1-c1nc2cccnc2s1`, 0%.

As to `COc1cc(OC)c(NC(=O)c2cc(S(=O)(=O)N3CCCC3)cn2C)cc1Cl`, the “activity change, negative = inhibition” value is -0.894%. As to `Cc1ccc(CCNC(=O)c2ccc3c(c2)N(Cc2cc(C)ccc2C)C(=O)c2ccccc2S3=O)cc1` (stereo not drawn), the “activity change, negative = inhibition” value is -5.3%.

As to `COc1ccc(Cn2ccn(Cc3cccc(OC)c3)c(=O)c2=O)cc1`, the “activity change, negative = inhibition” value is -4.83%.

As to `Cc1ccc(CNS(=O)(=O)c2ccc(C(=O)N(C)C)s2)cc1`, the “activity change, negative = inhibition” value is 0.733%.

Turning to `Cc1ccc(CSc2nc3cccnc3n2Cc2ccc(C(=O)NC3CC3)cc2)cc1`, the “activity change, negative = inhibition” value was 0.151%. On the same count and under the same terms, for `CCn1cc(C(=O)N(C)Cc2ccccc2)c(=O)c2cc(S(=O)(=O)N3CCCCCC3)ccc21` the value was 3.18%; for `Cc1ccc(-c2nn(CCC(=O)Nc3ccc(OC(F)(F)F)cc3)c(=O)c3ccccc23)cc1`, -1.17%; for `Cc1ccccc1Nc1nn2c(=O)c3ccc(C(=O)NCCc4ccc(Cl)cc4)cc3nc2s1`, 2.65%. Consider `Cc1ccc(OCC(=O)OCc2cc(=O)n3nc(C4CC4)sc3n2)cc1C`, for which the “activity change, negative = inhibition” value was 1.02%. Still for that read-out and setting: for `COc1ccc(-c2nc(C)c(CCNC(=O)c3ccc(C(F)(F)F)cc3)s2)cc1OC` the value was 4.38%. On to `Cc1ccc(CNC(=O)CSc2c(C)cnc3c2c(=O)n(C)c(=O)n3C)cc1`, for which the “activity change, negative = inhibition” value is -5.79%.

Turning to `CCn1c(=O)cc(OCC(=O)Nc2cc(Cl)c(OC)cc2OC)c2ccccc21`, the “activity change, negative = inhibition” value was -5.22%. Take `Cc1c(Cl)cccc1-c1ccc(CNCCCSc2nnnn2C)o1`: the “activity change, negative = inhibition” value was 0%. As for `COc1ccccc1Nc1nc(N)nc(N)c1S(=O)(=O)c1ccccc1`, the “activity change, negative = inhibition” value is 8.86%. As for `COCCNC(=O)c1ccc2c(c1)N(Cc1cccc(Cl)c1)C(=O)c1ccccc1S2(=O)=O`, the “activity change, negative = inhibition” value was -14.2%. The same measure, in the same setting: for `CCOc1ccc(S(=O)(=O)N(CC(=O)NCCSCc2ccc(C)cc2)c2ccccc2)cc1` the value was 8.13%; for `COc1ccc(CN(C(=O)CSc2nnc(-c3ccc(OC)c(OC)c3)o2)c2ccc(F)cc2)cc1`, 3.1%; for `Cc1ccc(CN2CCC(CNC(=O)c3cnn(-c4ccc(C)cc4)c3C3CCN(C(=O)OC(C)(C)C)CC3)CC2)cc1`, 0.407%. Take `CCN(CCCNC(=O)Cn1ncc2c3ccccc3n(C)c2c1=O)Cc1ccccc1`: the “activity change, negative = inhibition” value is 1.64%. `Cn1ccc2cc(S(=O)(=O)N3CCCC(C(=O)NCc4ccccc4F)C3)ccc21` (stereo not drawn): the “activity change, negative = inhibition” value is -13.5%. As to `CCc1ccccc1NC(=O)Cc1ccc(NC(=O)N2CCCCc3ccccc32)cc1`, the “activity change, negative = inhibition” value was 9.63%.

For `CCOc1cccc(NC(=O)c2ccc(F)c(S(=O)(=O)N(CC)c3cccc(C)c3)c2)c1`, the “activity change, negative = inhibition” value is -1.16%.

Turning to `CCOc1ccc2nc(N3CCC(C(=O)Nc4cc(C)ccc4C)CC3)sc2c1`, the “activity change, negative = inhibition” value is -5.67%. Take `O=C(COc1ccccc1Cl)Nc1ccc2nc(SCC(=O)N3CCCC3)sc2c1`: the “activity change, negative = inhibition” value is -3.02%. As for `O=C(NC(Nc1nc2ccc([N+](=O)[O-])cc2s1)(C(F)(F)F)C(F)(F)F)c1ccccc1`, the Potency is 9.27 µM (active).

`COc1ccc(-c2nc(Cn3c(=O)cc(C)c4c(C)nn(-c5ccccc5)c43)c(C)o2)cc1OC`: the “activity change, negative = inhibition” value was 14.5%.
